Data as given in PubChem BioAssay (NCATS).
Inconclusive results are not listed. A call without a number means that no potency is given here. The source made the active and inactive calls. Calls follow the shape of the dose curve; as a rule, active = well fitted cell-killing curve with a large enough effect; inconclusive = small, poorly fitted or top-dose-only effect, or effect the other way; inactive = no such curve, though single readings can be large or run the other way.

Assay: Quantitative High-Throughput drug screen in 47 multiple myeloma cell lines against the NCATS MIPE library collection: H1112_PLB cell viability assay (AID 1918967; also: nearly all actives have a fitted effect of over 30% in size)
Details: H1112 myeloma cells viability, ATP luminescence, 48 h; series mostly up to 45.8 µM
Source text: PI: Beverly A. Mock Ph.D.
Laboratory of Cancer Biology and Genetics,
Center for Cancer Research, National Cancer Institute,
National Institute of Health, Bethesda, Maryland
Drug resistance and disease progression are common in multiple myeloma (MM) patients, underscoring the need for new therapeutic combinations. […] We hypothesized that effective combinations would reduce MYC expression and enhance p16 activity. […] These preclinical data identify potentially useful drug combinations for evaluation in drug-resistant MM and reveal potential mechanisms of combined drug sensitivity.
Described herein is the primary MIPE qHTS used to cherrypick compounds. Validated compounds were then further tested for potential synergistic activiy.
[1] Peat TJ, Gaikwad SM, Dubois W, Gyabaah-Kessie N, Zhang S, Gorjifard S, Phyo Z, Andres M, Hughitt VK, Simpson RM, Miller MA, Girvin AT, Taylor A, Williams D, D'Antonio N, Zhang Y, Rajagopalan A, Flietner E, Wilson K, Zhang X, Shinn P, Klumpp-Thomas C, McKnight C, Itkin Z, Chen L, Kazandijian D, Zhang J, Michalowski AM, Simmons JK, Keats J, Thomas CJ, Mock BA. Drug combinations identified by high-throughput screening promote cell cycle transition and upregulate Smad pathways in myeloma. Cancer Lett. 2023 Aug 1;568:216284. doi: 10.1016/j.canlet.2023.216284. Epub 2023 Jun 24. PMID: 37356470; PMCID: PMC10408729.
SEQUENCE No. (e.g., 1, 2, 3, etc.); […] (e.g., Cells, Incubation, Reagent, etc.); VALUE and DESCRIPTION.
1; Cells; 5 uL; white, solid bottom 1536-well Greiner assay plate.
2; Compounds; 23 nL; Kalypsis pin tool (Wako USA) equipped with a 1536-well pin head to transfer to the assay plates.
3; Incubation; 48 hours; 37C incubation.
4; Reagent;5uL; CellTiter Glo (Promega).
5; Detector; 425V; Luminescence; Viewlux PerkinElmer.
NOTES (numbers refer to Sequence numbers above)
1. The cell-based screening methods employed in this study were like those previously published. Briefly, the corresponding myeloma cell lines were screened in 1,536-well plates with 500 cells, 5-uL per well for inhibition of cell viability (assessed by measuring ATP levels with CellTiterGlo).
2. NCATS MIPE 4.0 library of approved and investigational drugs were added using the Kalypsis pin tool. Wells treated with DMSO only for 100% viability and media only wells for 0% viability were used as controls.
3. The assay plates were covered and incubated for 48 hours in a 37C, 5% CO2 incubator with controlled humidity.
4. After 48 hours, CellTilter-GloTM luminescent substrate mix (Promega) reagent was added to the assay plate and plates we incubated for 5 min at room temperature.
5. Signal was measured as median relative luminescence units on a ViewLux (PerkinElmer) multiplate reader.
[1] Heske CM, Davis MI, Baumgart JT, Wilson K, Gormally MV, Chen L, Zhang X, Ceribelli M, Duveau DY, Guha R, Ferrer M, Arnaldez FI, Ji J, Tran HL, Zhang Y, Mendoza A, Helman LJ, Thomas CJ. Matrix Screen Identifies Synergistic Combination of PARP Inhibitors and Nicotinamide Phosphoribosyltransferase (NAMPT) Inhibitors in Ewing Sarcoma. Clin Cancer Res. 2017 Dec 1;23(23):7301-7311. doi: 10.1158/1078-0432.CCR-17-1121. Epub 2017 Sep 12. PMID: 28899971; PMCID: PMC6636827.
Potency is read from the fitted curve at half-maximal effect.

SMILES	Potency
O=c1cc(N2CCOCC2)oc2c(-c3cccc4c3sc3ccccc34)cccc12	16.6 µM (active)
OC[C@H]1O[C@@H](n2cnc3c2NC=NC[C@@H]3O)C[C@H]1O	18.7 µM (active)
C[C@]12CC[C@@H]3c4ccc(O)cc4C[C@@H](CCCCCCCCCS(=O)CCCC(F)(F)C(F)(F)F)[C@H]3[C@H]1CC[C@H]2O (stereo not given in full)	inactive
O=c1c(-c2ccc(O)cc2)coc2cc(O)ccc12	inactive
CC(C)(C)OC(=O)N[C@H]1CCCCCC=C[C@@H]2C[C@@]2(C(=O)NS(=O)(=O)C2CC2)NC(=O)[C@@H]2C[C@@H](OC(=O)N3Cc4cccc(F)c4C3)CN2C1=O	inactive
CS(=O)(=O)N(Cc1ccco1)CC(O)Cn1c2ccccc2c2ccccc21 (stereo not given)	inactive
COc1cc2ncnc(Nc3ccc(F)c(Cl)c3)c2cc1OCCCN1CCOCC1	1.52 µM (active)
O=C(Nc1c(Cl)cncc1Cl)c1ccc(OC(F)F)c(OCC2CC2)c1	inactive
CCNc1cc(NC2CCC(O)CC2)nc(Nc2ccc3c(ccn3Cc3ccccc3)c2)n1 (stereo not given)	18.7 µM (active)
CC(C)=CC[C@@H](O)C1=CC(=O)c2c(O)ccc(O)c2C1=O	7.43 µM (active)
Cc1cccc(Nc2nc(-c3ccncc3)cs2)c1	18.7 µM (active)
Nc1ncnc2c1nc(Cl)n2[C@@H]1O[C@H](CO)[C@@H](O)[C@@H]1O	18.7 µM (active)
CC1(C)CCC(CN2CCN(c3ccc(C(=O)NS(=O)(=O)c4ccc(NCC5CCOCC5)c([N+](=O)[O-])c4)c(Oc4cnc5[nH]ccc5c4)c3)CC2)=C(c2ccc(Cl)cc2)C1	0.264 µM (active)
O=C1C(Cl)=C(NCCN2CCOCC2)C(=O)c2ncccc21	11.8 µM (active)
O=C(NCc1ccncc1)C12C[C@H]3C[C@@H](C1)CC(c1ccc(Cl)cc1)(C3)C2	13.2 µM (active)
NC(CO)(CO)CCc1ccc(Sc2cccc(OCc3ccccc3)c2)cc1Cl	16.6 µM (active)
NC1CCC(Nc2nc(Nc3ccc(C(=O)N4CCCCC4)cc3)c3ncn(-c4cccc(F)c4)c3n2)CC1 (stereo not given)	inactive
CCOC(=O)C1=C(N)Oc2ccc(Br)cc2C1C(C#N)C(=O)OCC (stereo not given)	16.6 µM (active)
CCS(=O)(=O)N1CC(CC#N)(n2cc(-c3ncnc4[nH]ccc34)cn2)C1	inactive
COc1ccc(-c2oc3c(CC=C(C)C)c(OC4O[C@H](CO)[C@@H](O)[C@H](O)[C@@H]4O)cc(O)c3c(=O)c2OC2O[C@@H](C)[C@H](O)[C@@H](O)[C@@H]2O)cc1 (stereo not given in full)	23.5 µM (active)

SMILES	Potency
CC(C)(C)C(=O)Oc1ccc2c(c1)nc(NC(=O)c1cccc([N+](=O)[O-])c1)n2CCCO	inactive
NC(=O)c1ccc2nc(-c3ccc(Oc4ccc(Cl)cc4)cc3)[nH]c2c1	inactive
CC[C@@H]1C=C(C)C[C@H](C)C[C@H](OC)[C@H]2O[C@@](O)(C(=O)C(=O)N3CCCC[C@@H]3C(=O)O[C@H](C(C)=C[C@@H]3CC[C@H](Cl)[C@H](OC)C3)[C@H](C)[C@@H](O)CC1=O)[C@H](C)C[C@H]2OC	18.7 µM (active)
Nc1ncnc2c1ncn2[C@@H]1O[C@H](CO)C[C@@H]1O	inactive
C[C@H](NC(=O)C(=O)Nc1ccccc1C(C)(C)C)C(=O)N[C@@H](CC(=O)O)C(=O)COc1c(F)c(F)cc(F)c1F	inactive
O=C(OCC#CCSc1nnc(-c2cccc3ccccc23)o1)c1cc2ccccc2s1	inactive
O=C(NCc1ccccc1)c1csc(Nc2ccncn2)n1	13.2 µM (active)
CC[C@H]1OC(=O)[C@H](C)[C@@H](O[C@H]2C[C@@](C)(OC)[C@@H](O)[C@H](C)O2)[C@H](C)[C@@H](O[C@@H]2O[C@H](C)C[C@H](N(C)C)[C@@H]2O)[C@](C)(O)C[C@@H](C)CN(C)[C@H](C)[C@@H](O)[C@]1(C)O	inactive
Cc1ccc(C(=O)Nc2cccc(C(F)(F)F)c2)cc1Nc1nc(-c2cccnc2)nc2c1cnn2C	14.8 µM (active)
N#CC1(c2ccc(NC(=O)c3cccnc3NCc3ccncc3)cc2)CCCC1	inactive
CCc1ccc(C=C2SC(=S)NC2=O)cc1	inactive
C=C1C(=O)OC2C=C(C)CCC=C(C)CCC12 (stereo not given)	20.9 µM (active)
O=C(CCc1ccc(O)cc1)c1c(O)cc(O)cc1O[C@@H]1O[C@H](CO)[C@H](O)[C@H](O)[C@H]1O	inactive
O=C(Nc1cc(Cl)cc2c1[nH]c1cnccc12)c1cccnc1	1.48 µM (active)
NC(=O)NN=Cc1ccc([N+](=O)[O-])o1	inactive
CC=CC(=O)N(CC)c1ccccc1C	inactive
O=C(CCCCCCC(=O)Nc1ccccc1)NO	4.18 µM (active)
COc1ccc(C2Sc3ccccc3N(CCN(C)C)C(=O)C2OC(C)=O)cc1 (stereo not given)	inactive
CO[C@H]1C[C@@H]2CC[C@@H](C)[C@@](O)(O2)C(=O)C(=O)N2CCCC[C@@H]2C(=O)O[C@H]([C@H](C)C[C@@H]2CC[C@H](OCCO)[C@H](OC)C2)CC(=O)[C@H](C)C=C(C)[C@@H](O)[C@@H](OC)C(=O)[C@H](C)C[C@H](C)C=CC=CC=C1C	inactive
O=c1cc(-c2cccc3c2Sc2ccccc2S3)oc(N2CCOCC2)c1	20.9 µM (active)
